# Paper PMC5540273 (PLoS ONE, 2017)
# 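Note: kd values determined as follow-up on hits from a single-replicate KINOMEscan panel screen.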
structure (smiles),measurement,setting,value
Cc1cc(Nc2nc(-c3cccc(C)n3)nc3ccccc23)ccn1 [GW872411],Kd,TGFBR1,270 nM
COc1cc2ncn(-c3cc(OCc4ccncc4)c(C(N)=O)s3)c2cc1OC [GSK336313],Kd,TIE1,> 10000 nM
O=C1NC(=O)C(c2ccccc2)=C1Nc1cccc(O)c1 [SB-390534],Kd,TLK2,2400 nM
CCCC(=O)Nc1n[nH]c2ncc(-c3cccc4ccccc34)cc12 [SB-642057],Kd,TLK2,> 10000 nM
COc1cc(OC)cc(-c2cc3cnc(N)nc3nc2NC(=O)NC(C)(C)C)c1,Kd,TNK2,> 10000 nM
